19 compounds from ChEMBL document CHEMBL3988442, “University of Dundee, Small-Polar-MMV Screening Library” (2021) can be followed below.

The target in experiment [1] is T1, Aspartate--tRNA(Asp/Asn) ligase (Mycobacterium tuberculosis (strain ATCC 25618 / H37Rv)) (UniProt P9WFW3). Further: in the data most compounds retested in dose-response had high values.
T1 sequence (whole entry): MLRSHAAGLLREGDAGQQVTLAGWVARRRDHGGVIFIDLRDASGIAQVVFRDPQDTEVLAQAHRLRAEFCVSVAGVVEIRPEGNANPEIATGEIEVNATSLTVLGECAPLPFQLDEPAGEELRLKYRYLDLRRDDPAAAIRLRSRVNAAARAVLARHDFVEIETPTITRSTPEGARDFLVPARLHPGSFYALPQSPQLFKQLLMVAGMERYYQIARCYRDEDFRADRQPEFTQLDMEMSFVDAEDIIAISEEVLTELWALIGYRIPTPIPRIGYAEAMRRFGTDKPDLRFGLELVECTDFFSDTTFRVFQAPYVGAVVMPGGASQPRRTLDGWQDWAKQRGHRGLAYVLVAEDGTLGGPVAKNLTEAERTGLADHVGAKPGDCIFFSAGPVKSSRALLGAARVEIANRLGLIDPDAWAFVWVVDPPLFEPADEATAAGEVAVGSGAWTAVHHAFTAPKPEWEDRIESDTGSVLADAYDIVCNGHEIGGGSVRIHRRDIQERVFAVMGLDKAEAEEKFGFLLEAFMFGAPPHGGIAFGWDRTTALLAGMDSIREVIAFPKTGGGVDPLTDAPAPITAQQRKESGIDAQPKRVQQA
Description: Assay for Asp RNA synthetase-1 from Mycobacterium tuberculosis. The note with it: 30 µM. Also on record: scale not given: direction of the effect not stated beside the values. Format: functional.

The target in experiment [2] is Shiga toxin 2 (Escherichia coli O157:H7) (UniProt P09385+P09386). In words: E. coli 0.157:H7 Shiga Toxin SOP - stx2 screening assay. In kind it is functional. Also on record: scale not given: direction of the effect not stated beside the values. As to conditions: 30 µM.

Turning to `Cc1cc(C)c(CNC(=O)N2CCN(c3ncccn3)CC2)c(=O)[nH]1`, the Percent Effect in experiment [1] is -0.7%; in experiment [2] it was -6.87%.
In the same order, the values of `CNS(=O)(=O)c1ccc(C(=O)N2CCCC(n3cccn3)C2)cc1` (stereo not drawn) are 0.589% and 2.6%.
In the same order, the values of `Cc1cnc(CN(C)C2CCN(Cc3ccccc3C#N)C2)o1` (stereo not drawn) are -4.54% and -34.4%.
The matching figures for `CS(=O)(=O)N1CCC(NC(=O)COc2ccc(Cl)c(Cl)c2)CC1`: 1.23% and -20.3%.
For the compound `O=C(c1n[nH]c2ccccc12)N1CCCC1c1noc(C2CC2)n1` (stereo not drawn), the Percent Effect in experiment [1] was -5.34%; in experiment [2], 9.03%.
`COCCc1noc(CN2CCc3nn(C(C)C)c(=O)cc3C2)n1`: the Percent Effect in experiment [1] is -0.0281%; in experiment [2], 19.6%.
In the same order, the values of `Cc1ccc(OCC(=O)NCC(C)C)nc1` are -3.37% and -28.9%.
`Cn1cccc1C(=O)N1CCc2ncnc(N3CCCC3)c2CC1`: the Percent Effect in experiment [1] is -0.927%; in experiment [2], -8.7%.
In the same order, the values of `CC1CN(CC(=O)Nc2nncs2)CCN1c1nccs1` (stereo not drawn) are 4.78% and 27.5%.
In the same order, the values of `CN(Cc1ccc(F)cc1)C(=O)NCc1nnc2n1CCCCC2` are -5.74% and -16.9%.
With `O=C(c1ccc(C2CCCO2)s1)N1CCN(c2ccccc2F)CC1` (stereo not drawn), the Percent Effect in experiment [1] is 1.1%; in experiment [2], -30.2%.
In the same order, the values of `CCCc1n[nH]c(C2CN(CCNS(=O)(=O)CC)CCO2)n1` (stereo not drawn) are 2.63% and -17%.
The matching figures for `Cc1noc(C2CCC3(CCN(C(=O)c4c(C)noc4C)CC3)O2)n1` (stereo not drawn): -3.06% and 16.1%.
Consider `Cc1cc2nc(SCC(=O)N3CCCC3)n(C(C)C)c(=O)c2[nH]1`, for which the values for the Percent Effect in experiment [1] and in experiment [2] were 0.509% and -18%, respectively.
The matching figures for `CC(CCc1ccco1)NC(=O)Nc1cc(C(F)(F)F)c[nH]c1=O` (stereo not drawn): 0.141% and 36.5%.
For `Cn1ccc(CN2CCC(Oc3ccccc3)CC2)cc1=O`, the Percent Effect in experiment [1] was -1.21%; in experiment [2], -5.66%.
With `c1cnnc(NCC2CN(CCN3CCCCC3)CCO2)c1` (stereo not drawn), the Percent Effect in experiment [1] was -4.13%; in experiment [2], -5.19%.
Regarding `Cc1ccc(NC(=O)NCCCc2n[nH]c(N)c2C#N)cc1`, the Percent Effect in experiment [1] is 1.26%; in experiment [2], -18.4%.
The matching figures for `Cc1cccc(OCCNC(=O)CN2CCCC2Cn2cccn2)c1` (stereo not drawn): -1.71% and -0.164%.
